Data from PubChem BioAssay AID624267 (The Scripps Research Institute Molecular Screening Center, 2012).
The whole screen tested about 360,000 compounds, of which about 1,400 (0.39%) were called active. Rule as the data show it: active = inhibition above about 21%; inactive = the rest. The full list was thinned out, with actives kept by preference.

biological target: Receptor-interacting serine/threonine-protein kinase 2 (Homo sapiens) (UniProt O43353); test: NOD2-RIPK2 binding disruptors in cells, primary screen, fluorescence, CHO cells, BLA complementation (AID 624267); settings: CHO BLA complementation NOD2-RIPK2, CCF4 ratio; at 4.98 µM; stronger effect = higher value;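 also: 0% = vehicle only and 100% = reference blocker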
Sequence (O43353 whole entry, looked up): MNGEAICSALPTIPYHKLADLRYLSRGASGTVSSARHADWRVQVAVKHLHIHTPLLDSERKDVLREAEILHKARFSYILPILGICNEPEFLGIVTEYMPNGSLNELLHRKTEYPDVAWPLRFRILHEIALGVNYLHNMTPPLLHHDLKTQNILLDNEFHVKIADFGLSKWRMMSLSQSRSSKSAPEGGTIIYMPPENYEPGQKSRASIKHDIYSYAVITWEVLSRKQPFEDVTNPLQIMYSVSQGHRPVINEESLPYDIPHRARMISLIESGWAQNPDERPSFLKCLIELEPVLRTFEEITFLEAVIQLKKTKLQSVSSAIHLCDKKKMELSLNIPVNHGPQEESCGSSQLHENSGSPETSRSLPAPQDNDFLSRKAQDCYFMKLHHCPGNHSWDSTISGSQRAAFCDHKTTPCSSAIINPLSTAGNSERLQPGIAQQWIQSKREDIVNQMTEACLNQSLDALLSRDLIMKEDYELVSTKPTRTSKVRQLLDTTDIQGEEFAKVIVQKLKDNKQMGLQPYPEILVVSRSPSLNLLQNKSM

SMILES | inhibition
CC(C(=O)Nc1ccc(Cl)cc1Cl)N1CC=C(c2ccccc2)CC1 (stereo not given) | -16.5% (inactive)
COC(=O)C1=C(c2ccc(Cl)c(C(F)(F)F)c2)C[C@@H]2CC[C@H]1N2C(=O)NC1CC1 | -1.54% (inactive)
COc1cc(OC)cc(C2(C#N)CCN(C)CC2)c1 | -12.2% (inactive)
CC(=NCc1ccc2c(c1)OCO2)c1c(O)[nH]c(=O)[nH]c1=O | 4.27% (inactive)
CNCC(O)c1cc(F)c(OCc2ccccc2)c(OCc2ccccc2)c1F (stereo not given) | -9.31% (inactive)
CCOC(=O)[C@]12Cc3ccccc3[C@H]1N(C1CCCCC1)C(=O)c1cc(OC)ccc12 | 43.5% (active)
CCN1CCN(Cc2cc(OC)c3c(c2)OCO3)CC1 | -5.64% (inactive)
c1ccc(CCNC2CCCCCC2)cc1 | -21.6% (inactive)
CCOC(=O)[C@]12Cc3cc(OC)ccc3[C@H]1N(C(C)C)C(=O)c1ccccc12 | -1.01% (inactive)
CN(C)CC1Oc2ccccc2OC1(O)c1ccccc1 (stereo not given) | 54.1% (active)
CC(=O)OC1C2(CC3N4C(=O)C5(CO)SSC4(CC31O)C(=O)N5C)OC(C)C(C)(C)C2=O (stereo not given) | 63.9% (active)
COc1ccccc1NC(=O)N1C[C@@H]2C[C@@H](C1)c1cccc(=O)n1C2 | -9.61% (inactive)
CC[C@H]1CC2CN3CCc4c([nH]c5ccccc45)C(C(=O)OC)(C2)C13 (stereo not given in full) | -13.6% (inactive)
Cc1ccc2c(c1)C1CN(C)CCC1N2C(=O)Cn1nnc(-c2ccccc2F)n1 (stereo not given) | -3.9% (inactive)
CCOC(=O)c1cccc(C2=C(CNC(=O)c3ccncc3)[C@H]3CC[C@@H](C2)N3Cc2ccccc2)c1 | -12.2% (inactive)
